Source: PubChem BioAssay AID1851 (National Center for Advancing Translational Sciences (NCATS), 2009)
Values joined by “and” are separate entries in the source; they are usually repeats but may differ in a detail not shown here. Equal entries are not always repeated. The whole screen tested about 16,000 compounds, of which about 5,700 (36%) were called active. Another 24% or so got no clear call; they are omitted. Some of the results follow. A number with no mark means an inactive call. The call rests on the fitted dose curve; in most records, active means well fitted curve in the direction sought with a large enough effect; inconclusive means small, poorly fitted or top-dose-only effect, or effect the other way; inactive means no such curve, though single readings can be large or run the other way.
On the % scale 0 is the no-effect control and ±100 the full control effect.

These compounds were tested against Cytochrome P450 1A2 (Homo sapiens) (UniProt P05177) (assay: Cytochrome panel assay with activity outcomes). Conditions: recombinant CYP, pro-luciferin dealkylation, luminescence, p450-cyp1a2; series mostly up to 57.1 µM; activity, negative = inhibition: at the top concentration.
Chain of Cytochrome P450 1A2 (Homo sapiens) (P05177 whole entry, looked up): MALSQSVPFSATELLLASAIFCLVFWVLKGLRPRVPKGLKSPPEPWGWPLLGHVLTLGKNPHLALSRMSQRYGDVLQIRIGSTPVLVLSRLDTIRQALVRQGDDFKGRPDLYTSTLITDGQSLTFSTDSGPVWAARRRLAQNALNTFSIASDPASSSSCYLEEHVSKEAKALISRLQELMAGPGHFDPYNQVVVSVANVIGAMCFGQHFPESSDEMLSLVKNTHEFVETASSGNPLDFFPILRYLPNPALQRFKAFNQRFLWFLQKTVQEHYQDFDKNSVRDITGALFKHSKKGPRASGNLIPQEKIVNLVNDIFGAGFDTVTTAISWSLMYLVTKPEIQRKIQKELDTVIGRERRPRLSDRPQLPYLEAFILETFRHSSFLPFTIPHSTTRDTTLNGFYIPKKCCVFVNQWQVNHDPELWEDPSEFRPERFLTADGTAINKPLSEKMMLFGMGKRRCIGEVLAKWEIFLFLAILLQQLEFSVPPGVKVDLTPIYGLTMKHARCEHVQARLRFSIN
In the case of `CC1=C(C#N)C(Nc2ccc(Cl)cn2)(C(F)(F)F)C(=O)N1` (stereo not given), the “activity, negative = inhibition” value is reported as -10.6%.
For `Cc1cccn2c(=O)c(C=NCc3ccco3)c(Nc3ccc(SC(F)F)cc3)nc12`, the AC50 was 0.562 µM (active).
For `CN1CCN(c2ncc3ncc(=O)n(-c4ccccc4)c3n2)CC1`, the AC50 was 2.51 µM (active).
In the case of `CS(=O)(=O)c1ccc(-c2cc(Br)sc2-c2ccc(F)cc2)cc1`, the AC50 is reported as 0.398 µM (active).
With `CCCC1C(=O)N(c2ccccc2)C1c1ccccc1` (stereo not given) the AC50 was 12.6 µM (active).
For `CCOC(=O)c1cn(-c2nc(-c3ccc(Cl)cc3)cs2)c2c(F)c(N3CC(C)OC(C)C3)c(F)cc2c1=O` (stereo not given), the “activity, negative = inhibition” value was -9.86%.
`Cc1ccc(N=Nc2ccc(N)cc2C)c(S(N)(=O)=O)c1` was tested, and the AC50 was 0.501 µM (active).
With `CCOc1cccc(OCCCNCCCOC)c1` the AC50 was 8.91 µM (active).
With `Nc1nc(Br)c2ccccc2c1-c1ccc(F)cc1` the AC50 was 1.26 µM (active).
With `OC[C@@H]1O[C@@H](n2cnc3cncnc32)[C@@H](O)[C@H]1O` the “activity, negative = inhibition” value was 0.567%.
With `CCCCCOc1ccc(C(=O)NCC2(c3ccccc3)CCOCC2)cc1` the AC50 was 15.8 µM (active).
With `O=C(N/C(=C/c1ccc(Br)cc1)c1nc2ccccc2[nH]1)c1ccco1` the AC50 was 7.08 µM (active).
For `CCOc1ccc(N(CCC#N)S(=O)(=O)c2ccc(OC)cc2)cc1`, the “activity, negative = inhibition” value was 2.01%.
`COc1ccc2c(c1)CCc1c(C(=O)N3CCCCCC3)noc1-2` was tested, and the AC50 was 6.31 µM (active).
With `COc1ccc(C(=O)Nc2nc3c(s2)Cc2cc(OC)ccc2-3)cc1` the AC50 was 4.47 µM (active).
With `c1ccc2c(-c3c[nH]c4ccccc34)c3ccccc3nc2c1` the AC50 was 3.16 µM (active).
With `COCCn1c(=O)c(-c2cccc(C#N)c2)nc2cnc(N3CCNCC3)nc21` the AC50 was 10 µM (active).
In the case of `CCCC1(C(=O)OC)C=C2C(=C(C(C)C)C(=O)C2C)CN1` (stereo not given), the “activity, negative = inhibition” value is reported as -20.3%.
`CCCNC(=O)OC[C@@H]1O[C@H](CCON=C(C)C)C=C[C@@H]1Oc1ccc(OC)cc1` was tested, and the activity, negative = inhibition was -2.59% [at 11.4 µM].
With `FC(F)(F)c1ccccc1-c1cc(NCc2ccccc2)ncn1` the AC50 was 12.6 µM (active).
`COc1ccc2c(c1[N+](=O)[O-])CCC/C2=N/OC(=O)c1ccccc1SC` was tested, and the AC50 was 0.794 µM (active).
With `c1ccc2c(CC3NCCN3)cccc2c1` the activity, negative = inhibition was -7.37% [at 11.4 µM].
In the case of `CN(C)Cc1ccccc1-c1cc(N(C)Cc2ccco2)ncn1`, the AC50 is reported as 15.8 µM (active).
Compound `CCC(=O)O[C@@H]1[C@H](C)O[C@H](O[C@H]2[C@@H](N(C)C)[C@H](O)[C@@H](O[C@@H]3[C@@H](CC=O)C[C@@H](C)[C@@H](O)/C=C\C=C/C[C@@H](C)OC(=O)C[C@@H](OC(=O)CC)[C@H]3OC)O[C@H]2C)C[C@]1(C)O` has an activity, negative = inhibition of -13.6% [at 25.6 µM].
With `OC[C@@H](O)CNc1ncnc2ccccc12` the activity, negative = inhibition was -18.7% [at 11.4 µM].
In the case of `CC#CCCCC(=O)Nc1cc(OC)nc(OC)n1`, the AC50 is reported as 0.355 µM (active).
With `CN1CCN(c2nc(-c3ccccc3C(F)(F)F)nc3ccccc23)CC1` the AC50 was 10 µM (active).
In the case of `COC(=O)c1ccc(C2C(Oc3ccccc3)C(=O)N2CCc2ccc(OC)c(OC)c2)cc1` (stereo not given), the “activity, negative = inhibition” value is reported as 4.21%.
With `CCCc1nnc(SCC(=O)N2CCCCC2C)n1CC1CCCO1` (stereo not given) the “activity, negative = inhibition” value was 17.6%.
In the case of `S=C(NCc1ccccn1)Nc1cccc(Cl)c1`, the AC50 is reported as 2.82 µM (active).
In the case of `O=C(NC1CCCC1)C1CC(c2ccc(F)cc2)=NO1` (stereo not given), the AC50 is reported as 15.8 µM (active).
For `O=C(OCc1ccc(Cl)cc1Cl)c1cccnc1Cl`, the AC50 was 1 µM (active).
In the case of `Cn1cccc1C(=O)N1CCC2(CC1)CCN(c1ncccn1)CC2`, the “activity, negative = inhibition” value is reported as 1.14%.
`O=C(NCCOC(=O)c1ccc(C(=O)OCCNC(=O)c2cccnc2)s1)c1cccnc1` was tested, and the “activity, negative = inhibition” value was -9.26%.
In the case of `CC(O)CN(CCC(N)=O)CCC(N)=O` (stereo not given), the “activity, negative = inhibition” value is reported as 6.43%.
`CC(Cc1ccccc1)C(=O)NCc1ccccn1` (stereo not given) was tested, and the AC50 was 15.8 µM (active).
For `CS(=O)(=O)Nc1cccc(-c2cncnc2NCc2cccnc2)c1`, the AC50 was 15.8 µM (active).
In the case of `Cc1sc(N)c(C(=O)c2cccc(C(F)(F)F)c2)c1C`, the AC50 is reported as 15.8 µM (active).
`CS(=O)(=O)N(CC(=O)Nc1cccc(F)c1)c1cccc([N+](=O)[O-])c1` was tested, and the “activity, negative = inhibition” value was -3.74%.
In the case of `COc1cccc(-c2cc(NCc3cccs3)ncn2)c1`, the AC50 is reported as 1.26 µM (active).
`CC1=C(C(=O)OCc2ccccc2)C(c2cccnc2)c2c(n(C)c(=O)n(C)c2=O)N1` (stereo not given) was tested, and the “activity, negative = inhibition” value was -26.2%.
With `COc1ccc(-c2cc(C(=O)O)c3c(C)nn(-c4ccccn4)c3n2)cc1` the “activity, negative = inhibition” value was -1.78%.
In the case of `O=C(N/N=C/c1c[nH]c2ccccc12)c1ccn(Cc2ccc(Cl)cc2Cl)n1`, the AC50 is reported as 0.708 µM (active).
For `COc1ccc(NC(=O)N2CC[C@@]3(CCCN(C(=O)c4cccn4C)C3)C2)cc1`, the “activity, negative = inhibition” value was -11.7%.
`CC(=O)NCCC(=O)Nc1sc2c(c1-c1nc3ccccc3[nH]1)CCCC2` was tested, and the AC50 was 7.08 µM (active).
`NCC1CCC(C(=O)O)CC1` (stereo not given) was tested, and the activity, negative = inhibition was -3.69% [at 25.6 µM].
With `Cc1cc2ccccc2n1CCNC(=O)C1CCCC1` the AC50 was 1 µM (active).
In the case of `O=c1c(-c2cccs2)nc2cnc(N3CCNCC3)nc2n1-c1ccccc1`, the AC50 is reported as 2.51 µM (active).
`CS(=O)(=O)Nc1cccc(-c2cc(NCc3ccccc3)ncn2)c1` was tested, and the AC50 was 12.6 µM (active).
In the case of `CNc1cc(-c2ccccc2C)ncn1`, the AC50 is reported as 10 µM (active).
In the case of `Cn1cc(-c2nc3cncnc3n(C3CC3)c2=O)c2ccccc21`, the AC50 is reported as 0.2 µM (active).
`CCOC(=O)COc1ccc(/C=C/[N+](=O)[O-])c(OCC(=O)OCC)c1` was tested, and the AC50 was 3.16 µM (active).
`COc1ccc(-c2cc(C(F)(F)F)nc(N3CCOCC3)n2)cc1OC` was tested, and the AC50 was 0.501 µM (active).
With `CC(C)C(=O)Nc1cc2c(cc1C(=O)c1ccccc1)OCCO2` the AC50 was 14.1 µM (active).
With `Cc1cc(Br)ccc1NC(=O)CCSc1ccccc1` the AC50 was 4.47 µM (active).
With `O=C(CNC(=O)c1ccccc1)NCC(=O)OCc1ccc(Cl)cc1` the AC50 was “inactive”.
In the case of `COc1c(NC(C)=O)c2ccccc2c2ccccc12`, the AC50 is reported as 0.398 µM (active).
`CC(=O)c1sc(NC(=O)C(C)C)nc1C` was tested, and the AC50 was 10 µM (active).
In the case of `CS(=O)(=O)N1CCC[C@@]2(CCN(Cc3nccs3)C2)C1`, the “activity, negative = inhibition” value is reported as 3.08%.
In the case of `O=C(O)CSc1cc(C(F)(F)F)nc(-c2ccccn2)n1`, the “activity, negative = inhibition” value is reported as -5.99%.
For `CC(C)OC(=O)CSc1nc(-c2ccc(F)cc2)nc2ccc(F)cc12`, the AC50 was 1.12 µM (active).
For `CCSc1nc2ccccc2n1C(=O)/C=C\c1ccc(OC)c(OC)c1`, the AC50 was 6.31 µM (active).
With `O=c1cc(CF)[nH]c(=S)[nH]1` the activity, negative = inhibition was -23.3% [at 11.4 µM].
For `C[C@@H]1/C=C\CC(=O)OC[C@H]2O[C@@H](C=C[C@@H]2O)[C@H](C)/C=C\CC(=O)OC1`, the “activity, negative = inhibition” value was -3.64% [at 11.4 µM].
With `Cc1nn(-c2ccccc2)c(Cl)c1/C=N/NC(=O)c1ccco1` the AC50 was 7.08 µM (active).
`O=C(CCN1CCN(CC(=O)Nc2ccccc2Cl)CC1)Nc1ccccc1F` was tested, and the “activity, negative = inhibition” value was -0.462%.
In the case of `CCOC(=O)c1c(-c2cccc(C)c2)csc1NC(=O)c1c(-c2ccccc2)noc1C`, the “activity, negative = inhibition” value is reported as 6.98%.
`CN(/C=C/C(=O)C(F)(F)F)Cc1ccccc1` was tested, and the “activity, negative = inhibition” value was -22.8%.
With `Cc1noc(C)c1-c1nc(NC2CCNCC2)c2ccccc2n1` the AC50 was 5.01 µM (active).
With `CCCCN1CCC(CCC(=O)c2cc(Cl)c(N)cc2OC)CC1` the “activity, negative = inhibition” value was -39%.
In the case of `Cc1ccccc1C(=O)NN(C)c1nc2ccccc2nc1C(F)(F)F`, the “activity, negative = inhibition” value is reported as -36.7%.
With `O=S(=O)(c1ccccc1)N1CCN(c2cc(-c3ccccc3)nc3ncnn23)CC1` the AC50 was 0.794 µM (active).
In the case of `COc1ccc(CCNC(=O)CCN2C(=O)C(C)Oc3ccc(C)cc32)cc1OC` (stereo not given), the “activity, negative = inhibition” value is reported as -23.7%.
With `CN(CCCNC(=O)C1CCC(=O)N1Cc1ccccc1Cl)c1ccccc1` (stereo not given) the “activity, negative = inhibition” value was -7.82%.
For `Cc1ccc(C2/C(=C(/O)c3ccc(Cl)cc3)C(=O)C(=O)N2CC2CCCO2)o1` (stereo not given), the “activity, negative = inhibition” value was -8.98%.
In the case of `COc1ccc(Oc2ncc3nc(C)c(=O)n(-c4ccc(OC)cc4)c3n2)cc1`, the AC50 is reported as 15.8 µM (active).
In the case of `O=C(Nc1cccc(F)c1)N1CCC2(CC1)CCN(C(=O)c1cnccn1)CC2`, the “activity, negative = inhibition” value is reported as 4.45%.
`CCCCNC(=O)c1cc2nc3c(c(C(F)(F)F)n2n1)CCc1ccccc1-3` was tested, and the AC50 was 2.51 µM (active).
For `CCC(=O)Nc1ccc(C(=O)OCC(=O)c2ccc(C)c([N+](=O)[O-])c2)cc1`, the “activity, negative = inhibition” value was -3.08%.
`C=CCNC(=O)/C(=C\C=C\c1ccccc1)NC(=O)c1ccc(OCCCC)cc1` was tested, and the AC50 was “inactive”.
`CCNc1ncc2nc(-c3ccc(OC)cc3)c(=O)n(-c3ccc(OC)cc3)c2n1` was tested, and the “activity, negative = inhibition” value was -17.8%.
In the case of `COc1ccc2c(c1)CCCC21NC(=O)N(CC(N)=O)C1=O` (stereo not given), the “activity, negative = inhibition” value is reported as -4.43%.
In the case of `CC(C)OC(=O)c1cccc(C(=O)Oc2ccc(Br)cc2)n1`, the “activity, negative = inhibition” value is reported as -28.5%.
With `CCC(Sc1nc2cc3c(cc2c(=O)n1Cc1ccco1)OCO3)C(=O)Nc1ccccc1OC` (stereo not given) the “activity, negative = inhibition” value was -13.9%.
`O=c1oc(-c2cccs2)nc2ccc(Br)cc12` was tested, and the AC50 was 2.51 µM (active).
For `CCC(=O)n1nc(-c2ccc(OC)cc2)nc1N`, the AC50 was 2 µM (active).
In the case of `Cc1nc2c(C(=O)N3CCOCC3)cnn2c(C)c1Cc1ccc(Cl)cc1`, the AC50 is reported as 15.8 µM (active).
For `CCCCCCCCCCCCCCSCC(=O)O`, the “activity, negative = inhibition” value was -17.9%.
`CCOC(=O)C1=C(c2ccccc2)N=c2s/c(=C\c3cccc(O)c3)c(=O)n2C1c1cccs1` (stereo not given) was tested, and the AC50 was 25.1 µM (active).
In the case of `CCC1(C)Nc2ccccc2C(=O)N1O` (stereo not given), the “activity, negative = inhibition” value is reported as -28.5%.
In the case of `C=CCOC(=O)C1=C(C)NC(SCC(=O)OCC)=C(C#N)C1c1ccc(C)cc1` (stereo not given), the AC50 is reported as 12.6 µM (active).
`O=[N+]([O-])c1ccc(N2CCCCC2)c(Cl)c1N1CCCCC1` was tested, and the AC50 was 2 µM (active).
`Cc1ccc(C)c(-n2c(Cc3cc(=O)[nH]c(=O)[nH]3)nnc2SCC(=O)NCC2CCCO2)c1` (stereo not given) was tested, and the “activity, negative = inhibition” value was -2.07%.
`CCCCNc1c(C(=O)OCC)c(C)nc2c1cnn2CC` was tested, and the AC50 was 63.1 nM (active) and 631 nM (active).
In the case of `CCc1cc2c(nc1CC)CCN(CC/C(C)=N/OC[C@H]1O[C@H](c3ccccc3)C=C[C@@H]1Oc1ccc(OC)cc1)C2`, the activity, negative = inhibition is reported as 0.11% [at 11.4 µM].
